A selection: hits, their analogues and other compounds. The true share with any hit is near 4.8%.
ATXN viability – cell viability loss in ATXN counter-screen; Potency, µM (top dose mostly 56.7 µM), most hits filed as cytotoxic; AID 651635; 400,000 compounds, 0.49% hits; S2 cells (HEK-293 line with an ATXN2-luciferase reporter) viability, CellTiter-Fluor protease fluorescence, 24 h; further: potency means the concentration at half of the fitted maximal effect; nearly all actives have a fitted effect of over 40% in size
D3 ag – agonists of human D3 dopamine receptor | P35462 | D3R DiscoveRx beta-arrestin cells, luminescence, 90 min | max activation, % | 410,000 compounds, 0.58% hits | AID 652048; in the data active means max activation above about 30%; further: 0% is about no effect
Target sequence (P35462 whole entry, looked up): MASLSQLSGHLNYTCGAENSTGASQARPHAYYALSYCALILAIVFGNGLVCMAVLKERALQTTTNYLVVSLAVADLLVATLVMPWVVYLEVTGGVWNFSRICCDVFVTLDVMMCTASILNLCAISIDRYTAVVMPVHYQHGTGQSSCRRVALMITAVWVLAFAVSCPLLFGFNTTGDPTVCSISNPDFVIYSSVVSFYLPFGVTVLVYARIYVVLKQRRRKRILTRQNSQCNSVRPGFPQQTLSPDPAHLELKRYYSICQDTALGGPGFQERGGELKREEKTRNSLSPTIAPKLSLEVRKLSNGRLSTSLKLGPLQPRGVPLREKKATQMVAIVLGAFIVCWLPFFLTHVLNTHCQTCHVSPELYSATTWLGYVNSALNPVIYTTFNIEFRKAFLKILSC
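Cells at 1500/well, incubated overnight, then treated with pinned compounds (dopamine as control) for 90 min at 37 degrees C. DiscoveRx reagent added for 30 - 60 minutes at room temperature; luminescence read.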
ATXN2 expr inh – inhibitors of ATXN2 expression | AID 1745845 | 360,000 compounds, 0.72% hits | HEK-293 ATXN2-luciferase reporter, luminescence, 24 h | Potency, µM (titrated, usually from 57 µM), without a hit: at the top dose activity change, negative = inhibition, usual class: inhibitors; further: potency means the concentration at half of the fitted maximal effect; on the % scale 0 is the no-effect control and ±100 the full control effect; nearly all actives have a fitted effect of over 55% in size
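ATXN2-luciferase reporter cells (luciferase flanked by upstream and downstream ATXN2 gene portions) were treated 24 h at 37 °C with compounds at up to 57 uM. SteadyGlo luminescence gave expression; GF-AFC fluorescence gave viability.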
DRD3 antagonist – antagonists of human D3 dopamine receptor; AID 652054; 360,000 compounds, 2.5% hits; max response, negative = inhibition, %; P35462; D3R cells, DiscoveRx beta-arrestin luminescence, antagonist mode; active compounds read low; in the data active means max response below about -50%; inconclusive means no clear call, values can overlap the other calls; further: on the % scale 0 is the no-effect control and ±100 the full control effect
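Cells expressing the human receptor were seeded at 1500 cells/well, incubated overnight at 37 degrees C in 5% CO2, then exposed to library compounds with dopamine controls for 90 minutes at 37 degrees C before luminescent detection.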
TGFb inhibitor – TGF-b pathway inhibition; 410,000 compounds, 1.2% hits; HepG2 CAGA-GFP TGF-b/SMAD3 reporter, GFP fluorescence, 18 h; TGF-beta stimulated, 500 pg/mL final; AID 588855; Potency, µM (titrated, usually from 46.1 µM), inactives show at the top dose activity, negative = inhibition, most hits filed as inhibitors; further: potency means the concentration at half of the fitted maximal effect; on the % scale 0 is the no-effect control and ±100 the full control effect; nearly all actives have a fitted effect of over 65% in size
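First, reporter cells (HEPG2 CAGA-GFP) rested 2 h at 37 degrees C. Next, compounds were pinned in and TGF-beta added to 500 pg/mL final. After 18 h, GFP was imaged per cell and summed per well.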
HepG2 viability – counter-screen for TGF-b inhibitors: cytotoxicity in HepG2 cells; HepG2 CAGA-GFP viability, ATP luminescence, 18 h; Potency, µM (titrated, usually from 46.1 µM), inactives show top-dose activity change, negative = cytotoxicity, usual class: cytotoxic; 410,000 compounds, 0.76% hits; further: potency means the concentration at half of the fitted maximal effect
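HepG2 CAGA-GFP cells (1000/well, DMEM with 1% FBS) received compound, then TGF-beta at 500 pg/mL final, and were incubated 18 hours at 37 degrees C. Viability was read by CellTiter-Glo luminescence. Media-only wells were set as complete cell-killing and DMSO as no toxicity.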
Active calls of the source: *; i = inactive; ? = inconclusive; nt = no result given. Unless noted, the call rests on the fitted dose curve; in most records, active means well fitted curve in the direction sought with a large enough effect; inconclusive means small, poorly fitted or top-dose-only effect, or another doubt; inactive means no such curve, though single readings can be large; an effect the other way counts as inactive or inconclusive.

SMILES | ATXN viability | D3 ag | ATXN2 expr inh | DRD3 antagonist | TGFb inhibitor | HepG2 viability
Cc1ccc(/C=C2/NC(=O)N(c3ccccc3)C2=O)o1 | i | -2 | 34% | -22 | -18% | -45%
COc1ccc(OC)c(N2C(=O)CC(Cc3cc(C)cc(C)c3)C2=O)c1 (stereo unspecified) | i | -12 | -9% | -192* | -3% | -2%
COc1ccc(SC[C@H](C)CN2CC[C@H](NC(=O)OCc3ccccc3)CCC2=O)cc1 | i | 15 | -25% | 20 | -18% | -20%
Cc1cccc(N2C(=O)CSC23C(=O)N(CC(=O)Nc2cccc(Cl)c2)c2ccccc23)c1 (stereo unspecified) | i | 32* | -37% | nt | -24% | -8%
Oc1ccc(C=NNC(=S)Nc2ccc(F)cc2)c(O)c1 | i | 33* | ? | 27 | -4% | -12%
Cc1nnc(NC(=O)CSc2ncnc3c2cnn3-c2ccccc2C)s1 | i | 6 | -33% | -63* | 0% | 3%
O=C1N[C@@H](Cc2ccccc2)COC(=O)[C@H](Cc2ccc(F)cc2)C/C=C\C[C@@H]1CC(=O)N(CCO)Cc1ccccc1 | ? | -25 | ? | -65* | ? | -8%
CS(=O)(=O)c1cc([N+](=O)[O-])c(Sc2nc3ccccc3[nH]2)c([N+](=O)[O-])c1 | ? | -24 | ? | -51* | ? | -50%
NC(c1ccc(F)c(F)c1)c1nc(-c2cc(F)cc(F)c2)cs1 (stereo unspecified) | i | 9 | -2% | -72* | -14% | 0%
Cc1ccc(S(=O)(=O)c2nc(S(=O)(=O)c3ccc(C)cc3)c(N3CCN(CCO)CC3)s2)cc1 | i | -18 | -9% | -92* | -16% | -13%
COC(=O)/C(=C\c1cc(OC)c(OC)c(OC)c1)c1nc2ccccc2[nH]1 | i | 7 | -5% | -11 | 1% | -19%
Cc1ccccc1OCc1nc2ccc(S(=O)(=O)N3CCOCC3)cc2[nH]1 | i | 13 | -4% | -14 | ? | -7%
CC(C)CCn1c(N)c(S(=O)(=O)c2cccs2)c2nc3ccccc3nc21 | ? | -7 | 18µM* | -87* | 16µM* | -34%
Nc1ccc(-c2nc3ccc(N)cc3s2)cc1 | i | -3 | 20µM* | 6 | -14% | -26%
CC/C(=C/c1ccccc1OC)c1cc(-c2ccccc2)cc2oc3ccccc3c12 | nt | nt | nt | nt | -4% | 9%
CCc1ccccc1OCc1nc2ccc(S(=O)(=O)N3CCOCC3)cc2[nH]1 | i | -2 | 2% | -56* | 12% | -26%
CC1(Cc2cccc(C#N)c2)C(=O)Nc2c(Cl)cccc21 (stereo unspecified) | i | 48* | 10% | -12 | 0% | 14%
CN(Cc1ccccc1)C(=O)c1ccc(CSc2nc3cccnc3n2Cc2ccccc2F)cc1 | nt | 0 | ? | nt | ? | 13µM*
Cc1ccc(S(=O)(=O)CC(c2ccccc2)N2CCCCC2)cc1 (stereo unspecified) | i | -11 | -17% | -18 | 0% | 5%
C[C@H]1C[C@H]2[C@@H]3CCC4=CC(=O)C=C[C@]4(C)[C@@]3(F)[C@@H](O)C[C@]2(C)[C@@]1(O)C(=O)CCl | i | -17 | nt | nt | nt | nt
Cc1nc([N+](=O)[O-])cn1CC(O)c1ccc2c(c1)OCCO2 (stereo unspecified) | nt | nt | nt | nt | 0% | -21%
CCCCn1cc(S(=O)(=O)c2ccc(CC)cc2)c(=O)c2cc(F)c(N3CCOCC3)cc21 | nt | -6 | nt | nt | -8% | 14%
CCOC(=O)c1cnc2ccc(OCC)cc2c1NCc1cccnc1 | i | -7 | 11% | 11 | ? | -15%
O=C(CSc1nnc(-c2ccco2)n1CC1CCCO1)c1ccc(F)cc1 (stereo unspecified) | i | 6 | 15% | -67* | -5% | -71%
Cc1ccc(S(=O)(=O)Nc2nc3ccccc3nc2N2CCN(c3ccccc3F)CC2)cc1 | i | -4 | ? | 0 | ? | -35%
SMILES | ATXN viability | D3 ag | ATXN2 expr inh | DRD3 antagonist | TGFb inhibitor | HepG2 viability
Cc1ccc(-c2cc(C(=O)Oc3ccc(C#N)cc3)no2)cc1 | i | -7 | -3% | nt | ? | -20%
COc1ccc(CNC(=O)CCC2N=C3c4ccccc4N=C(SCc4ccc(F)cc4)N3C2=O)cc1 (stereo unspecified) | ? | -4 | -25% | nt | ? | -27%
Cc1ccc(CNC(=O)c2cc3c(=O)n(Cc4cccnc4)ccc3nc2C)cc1 | ? | 7 | -32% | nt | -1% | 3%
c1ccc(-c2nc(-c3ccccn3)nc(-c3ccccn3)n2)nc1 | ? | 18 | ? | 6 | -27% | -44%
O=C1CCCCc2cc(O)c(O)cc21 | i | 52* | nt | -2 | ? | -39%
CCCOc1ccc(CN2C(=O)C(=O)c3cccc(C)c32)cc1 | nt | -18 | nt | nt | 16µM* | -74%
CC(=O)O[C@H]1[C@@H](O)[C@H](O)[C@H](Oc2c(O)c(C)c3c4c2[C@@H](C)CC[C@@H]4[C@@H](C)C[C@H]3C=C(C)C)O[C@H]1C | ? | 30* | ? | 96 | 11µM* | -114%
Cc1ccc2ccc(C(Nc3ccccn3)c3ccccc3)c(O)c2n1 (stereo unspecified) | i | -17 | ? | -59* | ? | -21%
c1ccc(COc2cccc(CN3CCc4ccccc4C3)c2)cc1 | i | -23 | 15% | -87* | 4% | 0%
COc1ccccc1COCC(O)CNCC1(N2CCCCC2)CCCCC1 (stereo unspecified) | i | -8 | -19% | -60* | 4% | -12%
CCOC(=O)/C(=C/c1ccc(N2CCC(c3ccccc3)=N2)cc1)C(C)=O | nt | -4 | 1.9µM* | -8 | 1% | -32%
CCN(CCC(=O)Nc1cc(OC)cc(OC)c1)Cc1ccccc1 | i | -7 | -21% | -67* | -6% | -23%
CCOc1ccc2nc(N(CCCN(C)C)C(=O)c3ccc4c(c3)CCCC4)sc2c1 | i | -23 | ? | -84* | ? | 18µM*
COc1ccccc1Cn1c(C)c(C(=O)NCc2cccc(C)c2)sc1=O | i | -4 | -19% | -57* | -15% | -24%
O=S1(=O)CC(N2CC=CC2)CN1Cc1cn(Cc2ccc(F)cc2)nn1 (stereo unspecified) | i | -3 | 2% | -52* | nt | nt
